# PubChem BioAssay
# Inconclusive results are not listed. Activity calls are given as the source filed them. Unless noted, no stated cut-off is given here; in the data, active means inhibition above about 80%; inactive means the rest.
# How the values were obtained:
# [1] = growth inhibition of DIPG glioma cells, dose response, cell-based, SU-DIPG-XVII, MIPE5.0, CellTiter-Glo, qHTS (AID 1347060; cut-off not given, nearly all actives have AC50 up to about 26 µM;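 on AC50: cells exposed to compound for 48 hours before viability readout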); details: SU-DIPG-XVII viability, CellTiter-Glo ATP luminescence
# [2] = growth inhibition of DIPG glioma cells, dose response, cell-based, SU-DIPG-XIII, MIPE5.0, CellTiter-Glo, qHTS (AID 1347064; cut-off not given, nearly all actives have AC50 up to about 23 µM;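 on AC50: cells exposed to compound for 48 hours before the viability read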); details: SU-DIPG-XIII viability, CellTiter-Glo ATP luminescence
# [3] = viability loss in pontine glioma line – cell-based, SU-DIPG-XXV, MIPE5.0, CellTiter-Glo, qHTS, dose response (AID 1347065; cut-off not given, nearly all actives have AC50 up to about 26 µM;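 further: cells exposed to compound for 48 hours before ATP readout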); details: CellTiter-Glo ATP luminescence
# [4] = JHH-DIPG-1 glioma cell viability, MIPE5.0 library, CellTiter-Glo luminescence, qHTS (AID 1347067; cut-off not given, nearly all actives have AC50 up to about 26 µM;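 further: cells exposed to compound for 48 hours before readout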); details: JHH-DIPG-1 glioma viability, CellTiter-Glo ATP luminescence
# [5] = SU-DIPG-XXV glioma cell viability, MIPE5.0 library, qHTS (AID 1347068; cut-off not given, nearly all actives have IC50 up to about 30 µM;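 on IC50: cells exposed to compound for 48 hours before viability readout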)
# [6] = LFS_MB_P medulloblastoma growth inhibition, cell-based, chromothripsis tumors, cisplatin or BGB combos (AID 1671449); details: LFS_MB_P medulloblastoma cells;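 further: cells exposed for 96 hours; 0% = vehicle DMSO and 100% = killing by high DMSO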
# [7] = HDN33 neuroblastoma growth inhibition, cell-based, chromothripsis tumors, cisplatin or BGB combos (AID 1671450); details: HDN33 neuroblastoma cells, stronger effect = higher value;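 further: cells exposed to compound for four days; 0% = vehicle DMSO and 100% = cell killing by high DMSO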
# [8] = ICB984 medulloblastoma cell growth inhibition, synergistic combos for chromothripsis tumors, cisplatin or BGB combos (AID 1671451; call rule not given here;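 further: cells exposed for 96 hours before readout; 0% = vehicle DMSO and 100% = killing by high DMSO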); details: ICB984 medulloblastoma cells, drug combinations, stronger effect = higher value
# [9] = LFS_MB_1R medulloblastoma cell growth inhibition, synergistic combos for chromothripsis tumors, cisplatin or BGB combos (AID 1671452); details: LFS_MB_1R medulloblastoma cells, stronger effect = higher value;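 further: cells exposed for 96 hours before readout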
# [10] = HTB85 osteosarcoma cell growth inhibition, synergistic combos for chromothripsis tumors, BGB or cisplatin IC20 combos (AID 1671453); details: HTB85 osteosarcoma cells, drug combinations, stronger effect = higher value;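 further: cells exposed for 96 hours before readout; 0% = vehicle DMSO and 100% = high DMSO killing control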
# [11] = CRL2098 osteosarcoma cell growth inhibition, synergistic combos for chromothripsis tumors, BGB or cisplatin IC20 combos (AID 1671454); details: CRL2098 osteosarcoma cells, drug combinations, stronger effect = higher value;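 further: cells exposed for 96 h before readout; 0% = vehicle DMSO and 100% = killing by high DMSO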
# [12] = HD-MB03 medulloblastoma cell growth inhibition, synergistic combos for chromothripsis tumors, BGB or cisplatin IC20 combos (AID 1671455; in the data active means inhibition above about 83%;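 further: 0% = vehicle DMSO and 100% = high DMSO as cytotoxic control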); details: HD-MB03 medulloblastoma cells, stronger effect = higher value
# [13] = UWB1.289 ovarian carcinoma cell growth inhibition, synergistic combos for chromothripsis tumors, BGB or cisplatin combos (AID 1671456); details: UWB1.289 ovarian carcinoma cells, stronger effect = higher value;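 further: cells exposed to compound for four days; 0% = vehicle DMSO and 100% = killing by high DMSO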
# [14] = MDA-MB-436 breast carcinoma cell growth inhibition, synergistic combos for chromothripsis tumors, BGB or cisplatin combos (AID 1671458; call rule not given here;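 further: cells exposed for 96 hours; 0% = vehicle DMSO and 100% = killing by high DMSO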); details: MDA-MB-436 breast carcinoma growth inhibition, drug combinations, stronger effect = higher value
# [15] = growth inhibition of BT084 medulloblastoma cells, cell-based, ICGC_MB145, cisplatin and BGB IC40 combos (AID 1671461); details: drug combinations, stronger effect = higher value;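 further: cells exposed to drugs for 96 hours; 0% = vehicle DMSO and 100% = high DMSO full killing control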
# [16] = growth inhibition of RCMB18 medulloblastoma cells, cell-based, cisplatin and BGB IC40 combos (AID 1671462); details: stronger effect = higher value;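 further: cells exposed to compound for four days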
# [17] = growth inhibition of CRL1545 osteosarcoma cells, cell-based, cisplatin and BGB IC20 combos (AID 1671464); details: stronger effect = higher value;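 further: cells exposed to compound for 96 hours before readout; 0% = vehicle DMSO and 100% = high DMSO killing control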
# [18] = sensitizers of A549 cells to miR-34 induction, primary screen, imaging, A549 dox-inducible miR-34, nuclei and caspase counts (AID 1347080;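 active means compounds whose cell count with miR-34 switched on is under 0.7 times the count with it off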); details: A549 miR-34 inducible, Hoechst nuclei count, 48 h
# [19] = survival rescue of mitochondrial mutant cells in low glucose, primary screen, MELAS cybrids, Rieske KO mouse fibroblasts, CellTiter-Glo (AID 1508586;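 active means mean z-score across replicates of 1.96 or higher in either the MELAS or the Rieske mutant cell line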;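 further: z relative to plate mean and SD of compound and empty wells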)
# [20] = measured here: combination with BGB IC40, at 0.05 µM
# [21] = measured here: with BGB IC20 combination, at 0.5 µM
# [22] = measured here: with cisplatin IC20 combination, at 0.5 µM
# [23] = measured here: combination with cisplatin, at 0.5 µM
structure (smiles),measurement,setting,value
N=C1CCCN1Cc1[nH]c(=O)[nH]c(=O)c1Cl,outcome,[1],inactive
same,outcome,[2],inactive
same,outcome,[3],inactive
same,outcome,[4],inactive
same,outcome,[5],inactive
same,inhibition,"[6]; at 0.5 µM, stronger effect = higher value",-20% (inactive)
same,inhibition,"[6]; measured here: combination with BGB IC20, at 0.005 µM",7.99%
same,inhibition,"[6]; measured here: combination with BGB IC40, at 0.005 µM",-21.4%
same,inhibition,[6]; [20],-6.35%
same,inhibition,"[6]; measured here: combination with cisplatin, at 0.5 µM, stronger effect = higher value",-51.5%
same,inhibition,"[6]; measured here: combination with cisplatin, at 5 µM, stronger effect = higher value",0.237%
same,inhibition,"[7]; BGB combo, at 5 µM",-2.48%
same,inhibition,[7]; at 0.5 µM,2.44% (inactive)
same,inhibition,"[7]; cisplatin combo, at 5 µM",22.1%
same,inhibition,[7]; [21],3.45%
same,inhibition,[7]; [22],3.39%
same,inhibition,"[7]; single agent, at 5 µM",-10.2%
same,inhibition,"[8]; BGB IC20 combo, at 0.005 µM",12.8%
same,inhibition,"[8]; BGB IC40 combo, at 0.005 µM",-11.6%
same,inhibition,"[8]; BGB IC40 combo, at 0.05 µM",-8.96%
same,inhibition,[8]; at 0.5 µM,-1.56% (inactive)
same,inhibition,"[8]; cisplatin combo, at 0.05 µM",-12%
same,inhibition,"[8]; cisplatin combo, at 0.5 µM",11.2%
same,inhibition,"[8]; cisplatin combo, at 5 µM",-26.7%
same,inhibition,"[8]; measured here: 5 uM single agent, at 5 µM",-22.7%
same,inhibition,[9]; at 0.5 µM,-12.8% (inactive)
same,inhibition,[9]; [20],8.6%
same,inhibition,[9]; [23],-12.6%
same,inhibition,"[9]; measured here: combination with cisplatin, at 5 µM",-5.77%
same,inhibition,[10]; at 0.5 µM,8.24% (inactive)
same,inhibition,"[10]; measured here: with BGB IC20, at 0.5 µM",11.6%
same,inhibition,"[10]; measured here: with BGB IC20, at 5 µM",59.6%
same,inhibition,"[10]; measured here: with cisplatin IC20, at 0.5 µM",-6.26%
same,inhibition,"[10]; measured here: with cisplatin IC20, at 5 µM",-29%
same,inhibition,"[10]; single agent, at 5 µM",-1.22%
same,inhibition,[11]; at 0.5 µM,2.27% (inactive)
same,inhibition,"[11]; measured here: combination with BGB at IC20, at 0.5 µM",3.71%
same,inhibition,"[11]; measured here: combination with cisplatin at IC20, at 0.5 µM",0.594%
same,inhibition,[12]; at 0.5 µM,-9.24% (inactive)
same,inhibition,"[12]; measured here: combo with BGB at IC20, at 0.5 µM",-10.8%
same,inhibition,"[12]; measured here: combo with cisplatin at IC20, at 0.5 µM",-6.6%
same,inhibition,[13]; at 0.5 µM,19.4% (inactive)
same,inhibition,"[13]; measured here: inhibition with BGB combination, at 0.05 µM",-16.6%
same,inhibition,"[13]; measured here: inhibition with cisplatin combination, at 0.05 µM",-2.8%
same,inhibition,[14]; at 0.5 µM,-5.08% (inactive)
same,inhibition,"[14]; measured here: BGB combination, at 0.5 µM",3%
same,inhibition,"[14]; measured here: BGB combination, at 5 µM",-6.4%
same,inhibition,"[14]; measured here: cisplatin combination, at 0.5 µM",-14.7%
same,inhibition,"[14]; measured here: cisplatin combination, at 5 µM",-27%
same,inhibition,[15]; at 0.5 µM,-23.1% (inactive)
same,inhibition,"[15]; cisplatin combination, at 0.5 µM",-17.8%
same,inhibition,"[15]; cisplatin combination, at 5 µM",-5.35%
same,inhibition,"[15]; measured here: BGB IC40 combination 0.05 uM, at 0.05 µM",-15.9%
same,inhibition,"[15]; single agent, at 5 µM",-9.51%
same,inhibition,[16]; at 0.5 µM,3.14% (inactive)
same,inhibition,"[16]; cisplatin combo, at 5 µM",-11.8%
same,inhibition,"[16]; measured here: BGB IC40 combination, at 0.05 µM",22%
same,inhibition,[16]; [23],1.1%
same,inhibition,"[16]; single agent, at 5 µM",-5.54%
same,inhibition,[17]; at 0.5 µM,26.4% (inactive)
same,inhibition,[17]; [21],22.4%
same,inhibition,[17]; [22],26.7%
same,inhibition,"[17]; single agent, at 0.05 µM",12.9%
same,inhibition,"[17]; single agent, at 5 µM",25.1%
C=CC(=O)Nc1cccc(Nc2nc(Nc3ccc(N4CCN(C(C)=O)CC4)cc3OC)ncc2C(F)(F)F)c1,AC50,[1],1.48 µM (active)
same,AC50,[2],1.66 µM (active)
same,AC50,[3],742 nM (active)
same,AC50,[4],1.86 µM (active)
same,IC50,[5],1.32 µM (active)
same,fold change,"[18]; stronger effect = lower value, cell number ratio, induced over uninduced",0.925 (inactive)
same,fold change,[18]; measured here: relative caspase fold change +Dox/-Dox,0.348
same,cell count,"[18]; measured here: total cells with miR-34 induction, stronger effect = lower value",2040
same,cell count,[18]; measured here: total cells without miR-34 induction,2210
same,z-score,"[19]; MELAS cybrid survival, CellTiter-Glo 48 h, stronger effect = higher value",-0.595 (inactive)
same,z-score,"[19]; Rieske KO mouse fibroblast survival, CellTiter-Glo 72 h",1.83
CCN1CCN(Cc2ccc(NC(=O)c3ccc(C)c(NC(=O)c4cncc(-c5cccs5)c4)c3)cc2C(F)(F)F)CC1,AC50,[1],5.9 µM (active)
same,AC50,[2],14.8 µM (active)
same,AC50,[3],1050 nM (active)
same,AC50,[4],2.63 µM (active)
same,IC50,[5],4.17 µM (active)
